Screening results from PubChem.
A selection: hits, their analogues and other compounds. The true share with any hit is near 6.9%.
MCF10A rereplic = DNA re-replication induction in MCF 10a cells | Potency, µM (highest dose often 46.1 µM), usual class: activators | AID 624296 | hit rate 2.9% among 350,000 | MCF 10A DNA re-replication, Hoechst nuclear intensity, 48 h; also: nearly all actives have a fitted effect of over 50% in size
ASM inhibitor = blocks human secretory acid sphingomyelinase; placental ASM, HMU-PC fluorogenic substrate, 60 min; AID 504937; Potency, µM (doses to about 57.5 µM), usual class: inhibitors; hit rate 0.006% among 340,000
Target sequence (P17405 47-631 limits assumed): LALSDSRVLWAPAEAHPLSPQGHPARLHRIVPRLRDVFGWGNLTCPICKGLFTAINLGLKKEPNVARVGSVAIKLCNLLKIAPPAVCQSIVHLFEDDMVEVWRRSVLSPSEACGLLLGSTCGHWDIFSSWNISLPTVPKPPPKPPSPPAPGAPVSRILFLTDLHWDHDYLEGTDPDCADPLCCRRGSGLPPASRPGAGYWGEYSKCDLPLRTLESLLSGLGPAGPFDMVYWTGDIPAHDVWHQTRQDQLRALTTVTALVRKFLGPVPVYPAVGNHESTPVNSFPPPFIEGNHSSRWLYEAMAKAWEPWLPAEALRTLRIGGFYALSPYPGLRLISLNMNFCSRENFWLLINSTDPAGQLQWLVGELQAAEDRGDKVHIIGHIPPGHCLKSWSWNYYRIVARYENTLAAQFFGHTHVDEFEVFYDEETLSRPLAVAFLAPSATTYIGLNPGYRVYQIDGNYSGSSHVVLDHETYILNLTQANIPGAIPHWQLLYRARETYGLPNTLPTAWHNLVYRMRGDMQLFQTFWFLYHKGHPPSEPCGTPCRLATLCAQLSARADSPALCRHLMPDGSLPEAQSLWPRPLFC
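qHTS format. ASM enzyme prepared from human placenta hydrolyses the fluorogenic substrate HMU-PC0 (9 uM final) over 60 min at 37 °C after a 10 min compound preincubation.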
Giardia killer = Giardia lamblia killing; Giardia lamblia trophozoite viability; hit rate 0.15% among 340,000; activity change, % at 7.66 µM, hits read low; in the data active = activity change below about -80%; inconclusive = between about -30% and that limit;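 also: parasites exposed to compound for two days anaerobically before the ATP read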
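Media and compound were dispensed first, then trophozoites at 100 cells/well; plates sat 48 hrs at 37 deg C without oxygen before ATP luminescence reagent was added and read after 15-30 min at room temperature.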
KB-V1 cytotox = KB-V1 MDR subline cytotoxicity; KB-V1 MDR cells viability, CellTiter-Glo, 72 h; Potency, µM (top dose mostly 46.1 µM), most hits filed as cytotoxic; hit rate 3.4% among 400,000; AID 1347076; also: nearly all actives have a fitted effect of over 60% in size
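Compound-treated KB-V1 multidrug-resistant cells, 72 h, 37 degrees C; viability by CellTiter-Glo. Fitted qHTS curves give the values.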
KB-3-1 tox = kills parental KB-3-1 adenocarcinoma cells | KB-3-1 viability, CellTiter-Glo ATP luminescence, 72 h | Potency, µM (top dose mostly 46.1 µM), most hits filed as cytotoxic | AID 1347075 | hit rate 1.4% among 400,000; also: nearly all actives have a fitted effect of over 60% in size
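Here the drug-naive KB-3-1 line serves as comparator for MDR sub-line selectivity; cells received compound titrations, 72 h at 37 °C, then CellTiter-Glo readout.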
SW480 rerep = induces DNA re-replication in SW480 colon adenocarcinoma cells; hit rate 1.8% among 340,000; AID 624297; SW480 DNA re-replication, Hoechst DNA content imaging, 48 h; Potency, µM (doses to about 46.1 µM), actives largely listed as activators; also: nearly all actives have a fitted effect of over 55% in size
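Per well, 250 cells were exposed to pinned compound for 48 hr. Nuclear DNA was visualised with Hoechst (40 min, 37 C) and total object intensity recorded by fluorescence scanning.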
A number is an active result; – = inactive; ? = inconclusive; · = no result shown; [ ] = another dose, or the depositor's remark. Unless noted, calls follow the shape of the dose curve; as a rule, active = well fitted curve in the direction sought with a large enough effect; inconclusive = small, poorly fitted or top-dose-only effect, or another doubt; inactive = no such curve, though single readings can be large; an effect the other way counts as inactive or inconclusive.

SMILES	MCF10A rereplic	ASM inhibitor	Giardia killer	KB-V1 cytotox	KB-3-1 tox	SW480 rerep
COC(=O)c1cc(-c2cc(OC)ccc2OC)nc2c1c(=O)n(C)c(=O)n2Cc1ccccc1	6.5µM	–	–	?	–	2.3µM
Cc1ccc(N=C2CCCN2Cc2ccccc2)c(C#N)c1	–	–	–	18.4µM	?	–
CN(Cc1ccccc1Br)C(=O)CSc1nnnn1C1CC1	–	–	–	–	–	–
CCOc1ccccc1NC(=O)c1cc(C(=O)c2cc(Br)ccc2O)coc1=N	7.3µM	–	–	?	?	?
O=C(CCn1ccc2cc(S(=O)(=O)N3CCCC3)ccc21)NCc1ccccc1Cl	·	·	·	?	–	·
CCOC(=O)N1CCN(C(=O)c2ccccc2-c2ccccc2)CC1	8.2µM	–	–	4.6µM	4.6µM	10µM
OC(CNCCc1ccc(C(F)(F)F)cc1)COc1ccc2ccccc2c1 (configuration not stated)	5.8µM	–	–	?	?	?
CCC(CC)C(=O)NCc1ccccc1Cl	–	–	–	–	–	–
COc1ccc(C2C(=O)N(CCc3ccccc3)CC(=O)N2C2CCCC2)cc1 (configuration not stated)	–	–	–	3.7µM	–	–
CCn1c(/C=C\c2ccccc2C)nc2ccccc2c1=O	–	–	–	?	–	–
Cc1nnc(NC(=O)c2nc(S(=O)(=O)Cc3ccccc3C)ncc2Cl)s1	2.6µM	–	–	?	?	?
O=C(Nc1c(C(=O)c2ccc(Cl)cc2)oc2ccccc12)c1cc(=O)c2ccccc2o1	·	·	·	?	–	·
COCCNC(=O)c1ccccc1NC(=O)CCSc1ccccc1	1.3µM	–	–	?	–	–
CN(C)CCCOC(=O)c1ccccc1Cl	–	–	–	–	–	–
O=C1NCCN(Cc2ccoc2)C1CC(=O)N(CCO)Cc1ccccc1 (configuration not stated)	–	–	–	–	–	18µM
COc1cccc(CNC(=O)c2cccc(NC(=O)C3=C(C)OCCS3)c2)c1	–	–	–	–	–	–
Cc1ccc2c(c1)N(CC(=O)Nc1ncccc1C)C(=O)C(C(C)C)O2 (configuration not stated)	–	–	–	–	–	–
O=S(=O)(c1ccc(Cl)cc1)N1CCC(O)(CN2CCN(Cc3ccccc3)CC2)CC1	20µM	–	–	–	–	–
CCNC(=S)N1CCN(c2ccc([N+](=O)[O-])cc2)CC1	–	–	–	–	–	–
O=C(NCCOC(=O)c1ccc(Cl)cc1)c1cccnc1	3.7µM	–	–	–	–	–
FC(F)(F)Oc1ccc(Nc2nc(N3CCOCC3)nc(N3CCOCC3)n2)cc1	?	–	–	–	–	20.6µM
Cc1ccc(Nc2nc(CSc3nnnn3-c3ccccc3)cs2)cc1	–	–	–	15µM	?	–
Cc1nc2sccn2c1-c1csc(NCc2ccccc2)n1	–	–	–	13µM	?	–
O=C(COC(=O)c1ccc([N+](=O)[O-])cc1)Nc1cccnc1Cl	–	·	–	–	?	–
CCc1ccc2oc(C(=O)NCCc3ccc(OC)c(OC)c3)cc(=O)c2c1	·	·	·	5.2µM	16µM	·
SMILES	MCF10A rereplic	ASM inhibitor	Giardia killer	KB-V1 cytotox	KB-3-1 tox	SW480 rerep
CC(C)c1nnc(NC(=O)C2c3ccccc3Oc3ccccc32)s1	–	–	–	–	–	–
CCCN1C(=O)c2[nH]nc(-c3ccccc3O)c2C1c1ccc(OCc2ccccc2)c(OCC)c1 (configuration not stated)	·	·	·	–	?	·
CCOC(=O)[C@]12CCC=C1N(Cc1ccc(Cl)cc1Cl)C(=O)[C@H](CC(=O)N1CCCC1)C2	·	·	·	?	–	·
CN1CCN(C=NC2=NN(c3cccc(C(F)(F)F)c3)CC2)CC1	–	–	–	10µM	?	–
O=C(c1ccncc1)N1CCN(c2ccc(F)cc2)CC1	–	–	–	–	–	–
C=CCn1c(-c2cccn(Cc3cccc(Cl)c3)c2=O)n[nH]c1=S	–	–	–	23µM	–	–
CCOC(=O)c1cccc(NC(=O)c2ccc3c(c2)OCO3)c1	–	–	–	?	?	–[9.22 µM]
Cc1cc(NC(=O)/C=C/c2ccc(F)cc2)n(-c2nc3ccccc3[nH]2)n1	?	–	–	–	–	–
Cc1nn(CC(=O)Nc2ccc(Cl)c(S(=O)(=O)N(C)C)c2)c(C)c1[N+](=O)[O-]	?	–	–	20.6µM	–	–
O=c1c2cnn(-c3ccccc3)c2ncn1CCc1ccccc1	–	–	–	–	–	–
CCc1sc(-c2cc3cccc(OC)c3oc2=O)nc1-c1ccccc1	·	·	–	?	–	·
N#C/C(=C\c1c(Oc2ccc(Cl)cc2)nc2ccccn2c1=O)C(=O)NC1CCS(=O)(=O)C1 (configuration not stated)	5.2µM	–	–	–	?	?
COc1ccc(C(=O)N2CCC(C(=O)c3ccc(F)cc3)CC2)cc1	–	–	–	?	–	–
Cc1cc(-c2cn3ccccc3n2)c(C)n1-c1ccccc1	21µM	–	?	–	?	?
Cc1ccc(OCC(=O)Nc2ccc3c(c2)OCO3)cc1C	–	–	–	–	–	?
COc1ccc(-c2ccc3oc(-c4ccsc4)cc(=O)c3c2)cn1	–	–	?	–	–	2.9µM
CCOC(=O)c1[nH]c(C)c(C(=O)NCc2ccccc2Cl)c1C	·	·	·	–	–	·
O=C1C=CC(=O)N1CCCCCCN1C(=O)C=CC1=O	3.66µM	–	–	18.4µM	?	11.6µM
Oc1ccc2[nH]ccc2c1	–	–	–	–	–	8.2µM
O=C1NN(c2ccccc2)C(=O)/C1=C/c1ccc(Sc2ccc(Cl)cc2)o1	4.61µM	–	?	–	–	–
CCOC(=O)c1sc2nc(CC(=O)OC)nc(NCC(=O)OC)c2c1C	–	–	–	–	–	–
COc1ccc(C(=O)C2CCN(C(=O)c3ccc(OC)cc3)CC2)cc1	–	–	–	6.51µM	?	–
O=C1[C@@H]2Cc3c([nH]c4ccccc34)[C@@H](c3ccccc3)N2C(=O)[C@@H]2Cc3c([nH]c4ccccc34)[C@@H](c3ccccc3)N12	?	·	·	·	·	23µM
Cc1ccc(CNC(=O)c2ccc(N3CCCC3)c(NC(=O)Nc3ccc(C)cc3)c2)cc1	·	·	·	–	–	·
Cc1ccc(NC(=O)CCN2C(=O)NC3(CCCC3)C2=O)cc1	–	–	–	–	–	–
COC(=O)c1sccc1NC(=O)CSc1ccccc1N	?	–	–	–	–	–
COc1ccc(/C=C/C(=O)c2ccccc2)cc1Cn1nnc2ccccc21	12µM	–	–	21µM	–	?
Cc1cc(N2CCN(C)CC2)nc2ccc(NC(=O)Nc3cccc(Cl)c3)cc12	·	·	·	–	–	·
